Measurements taken from PubChem BioAssay (NCATS).
Inconclusive results are not listed. A number with no mark means an inactive call. The source made the active and inactive calls. Calls follow the shape of the dose curve; as a rule, active = well fitted inhibition curve with a large enough effect; inconclusive = small, poorly fitted or top-dose-only effect; inactive = flat fitted curve, though single readings scatter.

Experiment: P-glycoprotein substrates identified in KB-8-5-11 adenocarcinoma cell line, qHTS therapeutic library screen (AID 1346987); also: nearly all actives have a fitted effect of over 65% in size
Conditions: KB-8-5-11 (P-gp overexpressing) viability, CellTiter-Glo, 72 h; series mostly up to 44.5 µM; activity change, negative = cytotoxicity: at the top concentration
Outline: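 P-gp-mediated resistance screen: KB-8-5-11 cells treated 72 h with compounds in dose-response. CellTiter-Glo viability.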
% is scaled to controls: 0 for no effect and ±100 for the full control effect.

Row | Structure (SMILES) | outcome | activity change, negative = cytotoxicity
1 | CC(C)C1=CC2=CCC3[C@](C)(CCC[C@@]3(C)C(=O)O)C2CC1=O (some centres undefined) | inactive | –
2 | CC1(C)CC[C@]2(C(=O)O)CC[C@]3(C)C(=CCC4[C@@]5(C)CCC(O[C@@H]6OC[C@H](O)[C@H](O)[C@H]6O[C@@H]6O[C@H](CO)[C@@H](O)[C@H](O)[C@H]6O)[C@@](C)(CO)C5CC[C@]43C)[C@@H]2C1 (some centres undefined) | inactive [at 17.3 µM] | –
3 | O=C1NC(Cc2ccc(O)cc2)C(=O)N2CCCC12 (centres undefined) | – | 3.23%
4 | CNC(=O)Nc1ccc(OC)c(NC(=O)NC(=O)c2cc(F)c(F)cc2Cl)c1 | inactive | –
5 | CC(CO[C@@H]1O[C@H](COC(=O)/C=C/c2ccc(O)c(O)c2)[C@@H](O)[C@H](O)[C@H]1O)C1(O)COC(=O)C1 (some centres undefined) | – | -5.06% [at 17.3 µM]
6 | CC1(O)CCC2C(C(=O)O)=COC(OC3OC(CO)C(O)C(O)C3OC(=O)/C=C/c3ccc(O)cc3)C21 (centres undefined) | – | 2.76% [at 17.3 µM]
7 | C=C1CC23CCC4[C@@](C)(CCC[C@@]4(C)C(=O)O)C2CCC1C3 (some centres undefined) | – | 1.4%
8 | CC1(C)CC2C3=CCC4C5(C)CCC(OC6OC(C(=O)O)C(O)C(O)C6OC6OC(CO)C(O)C(O)C6OC6OC(CO)C(O)C(O)C6O)C(C)(CO)C5CCC4(C)C3(C)CCC2(C)C(OC2OCC(O)C(OC3OC(CO)C(O)C(O)C3O)C2O)C1O (centres undefined) | – | 1.76% [at 9.29 µM]
9 | COc1ccc([C@H]2Cc3cccc(O)c3C(=O)O2)cc1 | – | -3.39%
10 | C/C=C/C=C/C(CC(=O)O)Nc1ccc(C=O)cc1 (centres undefined) | inactive | –
11 | O=c1ccn([C@@H]2O[C@H](CO)[C@@H](O)[C@H]2O)c(=O)[nH]1 | inactive | –
12 | CC1(C)CC2C(O)C3=C(CC(C)(O)C2C1)C(=O)OC3O (centres undefined) | – | 0.194%
13 | COc1cc(O[C@@H]2O[C@H](CO)[C@@H](O)[C@H](O)[C@H]2O)c(CCC(=O)OC[C@H]2O[C@@H](Oc3cc(OC)c(C4OC(=O)C(C)(O)C4O)cc3CCC(=O)O)[C@H](O)[C@@H](O)[C@@H]2O)cc1C1OC(=O)C(C)(O)C1O (some centres undefined) | inactive [at 9.29 µM] | –
14 | C[C@@H]1CCC2C(C)(C)[C@H](O)CC[C@]2(C)[C@@]12Cc1c(O)cc3c(c1O2)CN(CCO)C3=O (some centres undefined) | inactive [at 17.3 µM] | –
